Experimental findings from PubChem BioAssay (Tox21) are described below.

Unmarked numbers belong to inactive results. Inconclusive results are not listed. Active and inactive are the calls of the source. Unless noted, calls come from the whole dose curve; as a rule, active = well fitted curve in the direction sought with a large enough effect in the repeat runs; inconclusive = weak or mixed curves; inactive = no such curve, though single readings can be large; an effect the other way counts as inactive or inconclusive.

Experiment [1] in a line: qHTS assay to identify small molecule agonists of the hypoxia (HIF-1) signaling pathway - cell viability counter screen (AID 1224844; calls by dose curve; note: nearly all actives have a fitted effect of over 50% in size; note: potency is the fitted concentration of half-maximal effect). The method, boiled down: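 In this counter screen, HRE-bla ME-180 cell viability after 17 hrs of compound exposure at 37C was read by CellTiter-Glo luminescence, multiplexed with the beta-lactamase reporter measurement.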
Experiment [2] is described as follows: qHTS assay to identify small molecule agonists of the hypoxia (HIF-1) signaling pathway (AID 1224846; active = well fitted activation curve with a large enough effect in the signal ratio in the repeat runs, not every such curve was filed as active; the % refers to the signal ratio). Summed up:
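ME-180 HRE-bla reporter cells; compounds in DMSO, 17 h at 37C; read-out beta-lactamase via CCF4-AM FRET.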
In general terms: qHTS replaces the single test concentration by a dilution series.

Experiment [3] is described as follows: qHTS assay to identify small molecule agonists of H2AX - cell viability counter screen (AID 1224847; calls by dose curve; note: nearly all actives have a fitted effect of over 30% in size; note: potency is the fitted concentration of half-maximal effect; for activity change, negative = cytotoxicity: top concentration of the series differs between compounds). The method, boiled down:
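Cells plated first: CHO-K1, 1000 per well in 10% FBS medium, incubated overnight at 37C. Then 15-point compound titration added (final DMSO 0.76%) for 3 hr. Finally CellTiter-Glo added and luminescence read.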

Experiment [4] in a line: qHTS assay to identify small molecule antagonists of the estrogen related receptor (ERR) signaling pathway from Tox21 library (AID 1224848). Note: nearly all actives have a fitted effect of over 50% in size. Summed up: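 Compounds dissolved in DMSO are pin-transferred onto ERR reporter cells (2,000 per well) that have settled for 6 h at 37 C. Plates then incubate 18 h at 37 C before ONE-Glo luciferase reagent and a luminescence read 30 min later.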

The nature of experiment [5]: qHTS assay to identify small molecule agonists of the estrogen related receptor (ERR) signaling pathway from Tox21 library (AID 1224849; calls by dose curve; note: nearly all actives have a fitted effect of over 15% in size). The conditions noted are these: ERR reporter cell line, ONE-Glo luciferase, 18 h; at 92.4 µM (top of the series) unless noted. The method, boiled down:
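Luciferase activity in ERR pathway reporter cells served as the agonist readout; exposure lasted 18 h at 37 C, with ONE-Glo detection after 30 min at room temperature.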

Experiment [6] is described as follows: qHTS RealTime-Glo MT Cell Viability Assay in HepG2 cells - 24 hour (AID 1224867). Note: nearly all actives have a fitted effect of over 50% in size. Summed up:
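HepG2 cells (600/well) were dispensed with RealTime-Glo reagents, incubated 5 h at 37 °C, then treated with compounds in DMSO for up to 40 h. Nonlytic NanoLuc luminescence reflecting viable cells was read at each stated time point.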

Experiment [7] is described as follows: qHTS RealTime-Glo MT Cell Viability Assay in HEK293 cells - 32 hour (AID 1224868). For activity change, negative = cytotoxic: top concentration of the series differs between compounds. Note: nearly all actives have a fitted effect of over 50% in size. Note: potency is the fitted concentration of half-maximal effect. The method, boiled down:
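HEK293 cells seeded with NanoLuc/prosubstrate reagent, rested 5 h at 37 C, then dosed and kept at 37 C up to 40 h. Nonlytic real-time luminescence from viable cells read at 0, 8, 16, 24, 32 and 40 h.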

The nature of experiment [8]: A CellTox Green Cytotoxicity Assay to monitor cytotoxicity in HEK293 cells - 0 hour (AID 1224869). Note: nearly all actives have a fitted effect of over 50% in size. Summed up: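 Real-time, in one plate: 600 HEK293 cells/well with dead-cell DNA dye, pinned compound after 5 h, 37 C incubation over 40 h; viable cells give no appreciable fluorescence.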
A short description of experiment [9]: qHTS RealTime-Glo MT Cell Viability Assay in HepG2 cells - 40 hour (AID 1224870). Note: nearly all actives have a fitted effect of over 50% in size. The method, boiled down:
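HepG2 cells (600/well) mixed with RealTime-Glo MT reagent, settled 5 h at 37 C/5% CO2 before compound addition. Nonlytic NanoLuc luminescence from viable-cell prosubstrate reduction read repeatedly during 40 h treatment at 37 C.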

A short description of experiment [10]: qHTS assay to identify small molecule agonists of H2AX (AID 1224845; active = well fitted activation curve with a large enough effect in the signal ratio in the repeat runs, not every such curve was filed as active; the % refers to the signal ratio). Summed up: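 Wild-type CHO-K1 cells, plated overnight, exposed 3hr at 37C to 15 concentrations (0.76% DMSO final). Lysed, then HTRF anti-pH2AX (S139) cryptate and anti-H2AX-d2 antibodies, 24 hr room temperature; 665/620 nm emission read.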
% is set by controls: 0 for no effect and ±100 for the full control effect.

In the case of `C[C@@H](c1ncncc1F)C(O)(Cn1cncn1)c1ccc(F)cc1F` (some centres not stated), the Potency result in experiment [1], in experiment [2], in experiment [3], in [4], in [6] and in experiment [7] was “inactive” each time. For the same compound, the Potency entry in experiment [8] and in [9] was “inactive” each time. In addition, in experiment [5], the activity change, positive = activation was -0.316% [at 42.5 µM].

On to `CC(=O)c1cccc([N+](=O)[O-])c1`, for which the Potency entry in [1], in experiment [2], in experiment [3], in experiment [6], in [7] and in experiment [8] was “inactive” in each case. For the same compound, the Potency result in experiment [9] was “inactive”.

Consider `COC(C)(C)CCO`, for which the Potency result in experiment [1], in experiment [2], in experiment [3], in experiment [4], in [6] and in [7] was “inactive” throughout. The Potency result in experiment [8] and in [9] was “inactive” throughout. The activity change, positive = activation in experiment [5] was 3.52%.

As to `CC(=O)OC[C@H]1O[C@@H](n2ncc(=O)[nH]c2=O)[C@H](OC(C)=O)[C@@H]1OC(C)=O`, the Potency entry in [1], in experiment [2], in experiment [3], in experiment [6], in [7] and in experiment [8] was “inactive” in each case. Besides, the Potency result in [9] was “inactive”.

Turning to `CCOC(=O)Cc1cccc2ccccc12`, the Potency result in [1], in [2], in experiment [3], in experiment [4], in [6] and in [7] was “inactive” throughout. In addition, the Potency result in experiment [8] and in experiment [9] was “inactive” throughout. Also, the activity change, positive = activation in experiment [5] was -0.505%.

`C/C(=C(\CCOP(=O)(O)O)SC(=O)c1ccccc1)N(C=O)Cc1cnc(C)nc1N`: the values for the activity change, negative = cytotoxicity in experiment [1] and in experiment [6] were -1.24% [at 6.97 µM] and 1.32% [at 6.97 µM], respectively. Besides, the activation (H2AX phosphorylation) in [10] is -0.259% [at 14 µM]. Moreover, the activity change, negative = cytotoxic was 2.89% [at 6.97 µM] in experiment [7] and -0.476% [at 6.97 µM] in experiment [9]. In addition, in experiment [8], the cytotoxicity was 0.458% [at 6.97 µM].

Consider `C=C(C)C(=O)OCCOCC`, for which the Potency result in experiment [1], in experiment [2], in experiment [3], in experiment [6], in experiment [7] and in [8] was “inactive” throughout. Also, in [9], the Potency result is “inactive”.

As for `O=C1OC(CN2CCOCC2)CN1/N=C/c1ccc([N+](=O)[O-])o1` (configuration not stated), the Potency entry in [1], in experiment [2], in [3], in experiment [6], in experiment [7] and in experiment [8] was “inactive” in each case. In addition, the Potency entry in experiment [9] was “inactive”.

On to `CCOc1ccc(N)c([N+](=O)[O-])c1`, for which the Potency result in [1], in [2], in experiment [3], in experiment [4], in experiment [6] and in [8] was “inactive” in each case. In addition, the Potency result in experiment [9] was “inactive”. The activity change, positive = activation in [5] is -0.453%.

As for `CCCCOC(=O)CCCCCCCC(=O)OCCCC`, the Potency result in experiment [1], in [2], in experiment [3], in experiment [6], in [7] and in [8] was “inactive” throughout. The Potency entry in [9] is “inactive”. Further, the activity change, positive = activation in experiment [5] was 2.99%.

Turning to `NCC(=O)O`, the activity change, negative = cytotoxicity in experiment [1] is 0.428% [at 15.8 µM]; in experiment [6], 3.17% [at 15.8 µM]. The activation (H2AX phosphorylation) in experiment [10] was 0.478% [at 31.6 µM]. For the same compound, the activity change, negative = cytotoxic is 7.53% [at 15.8 µM] in experiment [7] and 0.792% [at 15.8 µM] in [9]. Further, the cytotoxicity in [8] is -0.777% [at 15.8 µM].

For `O=C(O)c1ccco1`, the Potency result in experiment [1], in experiment [2], in experiment [3], in experiment [6], in experiment [7] and in experiment [8] was “inactive” in each case. In addition, in experiment [9], the Potency entry is “inactive”.

Consider `CCCCCCCCO[C@@H]1O[C@H](CO)[C@@H](O)[C@H](O)[C@H]1O`, for which the Potency result in [1], in [2], in experiment [3], in [6], in experiment [7] and in [8] was “inactive” throughout. The Potency result in experiment [9] was “inactive”.

In the case of `CCCCCCCC#N`, the Potency result in experiment [1], in experiment [2], in [3], in experiment [4], in experiment [6] and in experiment [7] was “inactive” in each case. Further, the Potency entry in experiment [8] and in [9] was “inactive” throughout. Besides, in experiment [5], the activity change, positive = activation was 2.85%.

`CCCCCCCCCCCCCCCCCCOS(=O)(=O)O`: in experiment [1], the Potency was 38.9 µM (active). Moreover, the Potency result in experiment [10], in experiment [6], in experiment [8] and in experiment [9] was “inactive” throughout. For the same compound, the activity change, positive = activation in experiment [5] was -38.9%.

Consider `CCCNCC(O)COc1ccccc1C(=O)CCc1ccccc1` (configuration not stated), for which the Potency result in experiment [1], in [10], in [6], in experiment [8] and in experiment [9] was “inactive” each time. Moreover, the Potency in experiment [7] is 2.39 µM (active).

With `O=C(CS)Nc1ccccc1`, the Potency entry in experiment [1], in experiment [2], in experiment [3], in experiment [6], in experiment [7] and in [8] was “inactive” each time. Further, the Potency result in [9] is “inactive”.

`Nc1ccc(N)c2c1C(=O)c1ccccc1C2=O`: the Potency result in [1], in [2], in experiment [6], in experiment [8] and in experiment [9] was “inactive” in each case. For the same compound, the Potency in experiment [3] is 50.5 µM (active). Besides, the activity change, positive = activation in experiment [5] is -37.5%.

As for `COc1cc(Cl)c(OC)cc1N`, the Potency entry in [1], in [2], in experiment [3], in [6], in [7] and in experiment [8] was “inactive” in each case. The Potency entry in [9] is “inactive”.

With `COc1cc(Cl)ccc1Oc1ccc(Cl)cc1Cl`, the Potency result in experiment [1], in [2], in experiment [6], in experiment [7], in [8] and in experiment [9] was “inactive” in each case. In addition, the Potency in experiment [3] was 97.9 µM (active).

Consider `Cc1oc(-c2ccccc2)nc1CCOc1cccc2c1ccn2CCC(=O)O`, for which the Potency result in experiment [1], in [2], in [3], in experiment [6], in experiment [7] and in experiment [8] was “inactive” throughout. In experiment [9], the Potency entry is “inactive”.

With `CCCCc1ncc(/C=C(\Cc2cccs2)C(=O)O)n1Cc1ccc(C(=O)O)cc1`, the Potency entry in experiment [1], in [2], in experiment [3], in experiment [6], in experiment [7] and in experiment [8] was “inactive” each time. For the same compound, the Potency entry in [9] is “inactive”.

As to `CN(Cc1ccc(C(C)(C)C)cc1)Cc1cccc2ccccc12`, the Potency entry in experiment [1], in experiment [10], in [6], in [7], in [8] and in [9] was “inactive” throughout.

Consider `C#CCN(C)CCCOc1ccc(Cl)cc1Cl`, for which the Potency entry in experiment [1], in experiment [10], in experiment [6], in [7], in [8] and in [9] was “inactive” throughout.
